The campaign covered roughly 350,000 compounds. About 180 (0.051%) were called active. This is one part of a sample in which actives are shown more often than they occur. Values without a mark were called inactive.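 The calls were made as follows: active = mean inhibition across replicates of 30% or more, whatever share of single replicates reach that level; inconclusive = mean inhibition below 30% while every single replicate reaches 30%; inactive = the rest.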
Each compound was assayed against Protein disulfide-isomerase (Homo sapiens) (UniProt P07237) (assay: blockers of PDI-driven insulin aggregation – biochemical, turbidity, single point, plate reader, primary screen (AID 588391;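 also: absorbance from insulin aggregation driven by PDI reduction with DTT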)). Conditions: A650, 90 min, at 10 µM, hits give high values.
Protein disulfide-isomerase (Homo sapiens), sequence (P07237 whole entry, looked up): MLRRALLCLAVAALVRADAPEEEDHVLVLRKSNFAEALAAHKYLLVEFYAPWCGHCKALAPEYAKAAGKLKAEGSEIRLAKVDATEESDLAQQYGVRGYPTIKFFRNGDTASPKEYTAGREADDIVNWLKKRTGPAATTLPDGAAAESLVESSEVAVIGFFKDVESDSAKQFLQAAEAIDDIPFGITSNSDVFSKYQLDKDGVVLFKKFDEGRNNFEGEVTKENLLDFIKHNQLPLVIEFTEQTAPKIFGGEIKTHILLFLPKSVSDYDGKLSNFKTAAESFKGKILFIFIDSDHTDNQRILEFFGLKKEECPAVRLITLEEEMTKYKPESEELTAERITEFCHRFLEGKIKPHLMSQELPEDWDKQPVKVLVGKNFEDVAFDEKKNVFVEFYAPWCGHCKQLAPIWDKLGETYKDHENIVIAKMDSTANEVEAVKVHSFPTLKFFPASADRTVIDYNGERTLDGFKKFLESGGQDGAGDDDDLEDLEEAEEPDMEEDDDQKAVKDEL
`COc1ccc(C(=O)N2CCCCC2c2cc(C(=O)Nc3ccccc3)no2)cc1` (stereo not drawn) gave an inhibition of -4.91%.
Compound `O=C(NCc1cccnc1)c1ccc2nc([C@@H]3O[C@H](CO)[C@H](O)[C@H](O)[C@H]3O)[nH]c2c1` has an inhibition of -7.99%.
In the case of `COc1cccc(CNc2nc(NCc3ccccc3OC)nc3ccsc23)c1`, the inhibition is reported as -20.9%.
Work on `CCCNC(=O)C1(C)CCCN(C(=O)c2oc3ccccc3c2C)C1` (stereo not drawn) yielded an inhibition of 10.4%.
`O=C(CCC(=O)N/N=C/c1ccc(Br)o1)N/N=C/c1ccc(Br)o1` showed an inhibition of -7.35%.
`Cc1cc(C)n2nc(SCC(N)=O)nc2n1` was tested, and the inhibition was -1.27%.
For `CCc1ccc(OC2(C)CCN(CCOc3ccc(C)cc3)C2)cc1` (stereo not drawn), the inhibition was -1.04%.
`NC(c1csc(NC(=O)Nc2cccc(C(F)(F)F)c2)n1)C1CCCCC1` (stereo not drawn) showed an inhibition of 0.691%.
In the case of `CC(C)(C)CC(=O)Nc1nc(C(N)Cc2ccc(C(F)(F)F)cc2)cs1` (stereo not drawn), the inhibition is reported as -12.3%.
`Cc1cccc(CNC(=O)c2sc(=O)n(Cc3ccccc3C)c2C)c1` was tested, and the inhibition was -13.7%.
`CCc1nc2c(OCc3ccc(Cl)cc3Cl)cccn2c1N(C)C(=O)C(C)C` was tested, and the inhibition was 1.84%.
In the case of `CCc1nc2ccc(C(=O)NCc3ccc(OC)cc3)cn2c1N(CC)Cc1cccc(Br)c1`, the inhibition is reported as 19.2%.
Compound `Cc1ccc(CC2(C)C(=O)Nc3ccc(OC(F)(F)F)cc32)cc1` (stereo not drawn) has an inhibition of 5.49%.
`O=C(NCc1cccc(C(F)(F)F)c1)c1ccc2sc(COCCO)nc2c1` showed an inhibition of -1.75%.
For `O=C(NC(c1ccc(Cl)cc1)c1cnccn1)C1CCN(Cc2ccc(Cl)cc2)CC1` (stereo not drawn), the inhibition was -28.5%.
`Cc1nc(C(F)(F)F)ccc1C(=O)N1CCC1(C)C(=O)NS(=O)(=O)c1ccccc1` (stereo not drawn) gave an inhibition of -40%.
For `Cc1nc2c(OCc3ccc(Cl)cc3Cl)cccn2c1N(C)CC1CC1`, the inhibition was -3.07%.
For `OC(c1ccc(Cl)cc1)c1ncc(-c2ccc(Cl)cc2)[nH]1` (stereo not drawn), the inhibition was -6.36%.
With `CCC(=O)N1CCC(C)(C(=O)Nc2cc(OC)c(OC)c(OC)c2)C1` (stereo not drawn) the inhibition was -1.21%.
Work on `O=C(NCc1ccc(F)cc1)c1cc(C2CCCCN2C(=O)c2ccccn2)on1` (stereo not drawn) yielded an inhibition of -12%.
Compound `Cc1ccc(Cn2c(C)c(C(=O)NCc3ccccc3C(F)(F)F)sc2=O)cc1` has an inhibition of -2.82%.
With `CCOC(=O)C1CCN(Cc2c(C(=O)N3CCOCC3)nc3c(C)cccn23)CC1` the inhibition was -7.14%.
For `CCCNC(=O)c1cc(C2CCCCN2S(=O)(=O)c2cn(C)cn2)on1` (stereo not drawn), the inhibition was -5.28%.
In the case of `COc1cccc(NC(=O)C2(C)CCN2Cc2ccccc2Cl)c1` (stereo not drawn), the inhibition is reported as 2.3%.
Work on `COc1ccc(C2CC(c3cccc(OC)c3)=NN2c2ccc(S(N)(=O)=O)cc2)cc1` (stereo not drawn) yielded an inhibition of -2.45%.
In the case of `O=C(Nc1ccc(Cl)c(C(F)(F)F)c1)C1Cc2c(-c3ccccc3Oc3ccccc3)ccnc2O1` (stereo not drawn), the inhibition is reported as -5.07%.
Compound `CC1(C(=O)Nc2cccc3c2CCCC3)CCN1C(=O)C1(c2ccccc2)CC1` (stereo not drawn) has an inhibition of -0.663%.
`COc1cccc(-c2cc3nc(NCCOc4ccccc4Cl)n(C)c(=O)c3s2)c1` was tested, and the inhibition was -11.2%.
With `CCNC(=S)Nc1ccc2c(c1)c(=O)n(C)n2Cc1ccc(Cl)cc1` the inhibition was 7.91%.
In the case of `CCN(CC)C(=O)C1CCCN(Cc2cccc(Cl)c2)C1` (stereo not drawn), the inhibition is reported as -5.23%.
Compound `OC(c1ccc(F)cc1)c1ncc(-c2cccc(C(F)(F)F)c2)[nH]1` (stereo not drawn) has an inhibition of -1.07%.
Compound `CS(=O)(=O)c1cccc(-c2ccc3nncn3c2)c1` has an inhibition of 1.16%.
In the case of `CCCNC(=O)C1(C)CCN(C(=O)c2ccccc2OC(F)(F)F)C1` (stereo not drawn), the inhibition is reported as 12.9%.
`CC1(C(=O)Nc2cccc3c2CCCC3)CCN1C(=O)CCc1ccc(Cl)cc1Cl` (stereo not drawn) gave an inhibition of -3.08%.
In the case of `COc1ccccc1CNC(=O)c1cc(-c2cc(Cl)ccc2C)n[nH]1`, the inhibition is reported as -1.01%.
Compound `COc1ccc(CC(N)c2csc(NC(=O)Cc3ccccc3)n2)cc1` (stereo not drawn) has an inhibition of 8.14%.
With `CC(C)Oc1ccc(CN2CCC2(C)C(=O)NCc2ccc(C(F)(F)F)cc2)cc1` (stereo not drawn) the inhibition was 4.17%.
`CCN(CCN(C)C)C(=O)c1ccc2nc(C)c(N(C)C(=O)CCc3ccccc3)n2c1` showed an inhibition of 5.52%.
Work on `CCOC(=O)c1[nH]c2ccc(OC)cc2c1NC(=O)N1CCOCC1` yielded an inhibition of -4.02%.
In the case of `OC[C@@H]1CN(Cc2ccncc2)C[C@H](n2cnc3c(N4CCN(c5ccccc5)CC4)ncnc32)O1`, the inhibition is reported as -1.41%.
`CC(=O)Nc1ccc(C=CC(=O)c2ccc([N+](=O)[O-])cc2)cc1` gave an inhibition of -14.3%.
`NCCCNC(=S)NCCCN(Cc1ccc(Cl)cc1)c1ccc(Br)cn1` was tested, and the inhibition was 22.2%.
`O=C(NCCO)c1cccc(-c2cccc3nccn23)c1` was tested, and the inhibition was -96.6%.
`CC(=O)c1cccc(-c2cnc3c(NC=O)cc(-c4ccccc4Oc4ccccc4)cn23)c1` showed an inhibition of -15.6%.
Compound `Cc1cc(C)n2nc(C(=O)NC(C)(C)C)nc2n1` has an inhibition of 0.598%.
`CC(C)c1cccc(-c2csc(C(O)c3ccccc3)n2)c1` (stereo not drawn) gave an inhibition of 4.52%.
For `O=C(NC(c1ccc(-c2ccccc2)cc1)c1cnccn1)C1CCN(CCOc2ccc(Cl)cc2Cl)CC1` (stereo not drawn), the inhibition was 4.84%.
`Cc1nc(C(F)(F)F)ccc1C(=O)N1CCC1(C)C(=O)NS(=O)(=O)c1ccc(F)cc1F` (stereo not drawn) gave an inhibition of -2.79%.
`CCOC(=O)C1CCCN(C(=O)c2ccc(N(C)C)cc2)CC1` (stereo not drawn) showed an inhibition of -4.95%.
`CCCC(=O)N1CCC1(C)C(=O)NS(=O)(=O)c1ccc(Cl)cc1` (stereo not drawn) was tested, and the inhibition was 9.48%.
`CC(=O)Nc1cccc(-c2cc(NC(C)=O)c3ncc(-c4ccccc4)n3c2)c1` was tested, and the inhibition was 0.99%.
For `O=C(Nc1nnc([C@H]2C[C@H](O)[C@@H](CO)O2)s1)c1cccc(Cl)c1`, the inhibition was 12.3%.
`Cc1ccc(C(NC(=O)C2CCN(CCOc3ccc(Cl)cc3Cl)CC2)c2ccccn2)cc1` (stereo not drawn) was tested, and the inhibition was 2.42%.
Work on `CCCNC(=O)c1cc(C2CCCCN2C(=O)OC)on1` (stereo not drawn) yielded an inhibition of 5.56%.
For `CC(O)(c1cccc(F)c1)c1nc(-c2ccc3c(c2)OCO3)cs1` (stereo not drawn), the inhibition was 0.825%.
For `CN(C)C(=O)c1cccc(-c2cnc3sc(NCc4ccc5c(c4)OCO5)nn23)c1`, the inhibition was 9.47%.
For `COc1cncc(-c2cnc3sc(NCCc4ccccn4)nn23)c1`, the inhibition was -1.86%.
`OCCN1CCN(c2ncnc3c2ncn3[C@H]2CN(Cc3ccco3)C[C@@H](CO)O2)CC1` gave an inhibition of -4.02%.
`O=C(NCc1cccnc1)c1cc(C2CCCCN2C(=O)CCc2ccccc2)on1` (stereo not drawn) showed an inhibition of 3.32%.
Work on `CC1(C(=O)NCc2cccc3ccccc23)CCN1Cc1ccc(-c2ccccc2)o1` (stereo not drawn) yielded an inhibition of -7.12%.
`CN(C)CCNC(=O)c1ccc(-c2cn3c(-c4ccc(Oc5ccccc5)cc4)cnc3cn2)cc1` showed an inhibition of -1.11%.
`O=C(c1cc(C2CCCCN2S(=O)(=O)c2ccccc2)on1)N1CCOCC1` (stereo not drawn) was tested, and the inhibition was -7.54%.
In the case of `CC(=O)Nc1cccc(-c2ccnc3c2CC(C)(C(=O)NCc2ccco2)O3)c1` (stereo not drawn), the inhibition is reported as 2.4%.
`CCOC(=O)c1ccccc1NC(=O)COC(=O)C(Cc1c[nH]c2ccccc12)NC(C)=O` (stereo not drawn) gave an inhibition of 5.96%.
Compound `CC(=O)Nc1ccc(CNc2nc(NCCN(C)C)nc3cc(-c4ccccc4)sc23)cc1` has an inhibition of -1.45%.
`CC(C)Oc1cc(F)ccc1-c1cc(C(=O)Nc2ccc(F)cc2)[nH]n1` gave an inhibition of 10.8%.
Work on `CCc1nc2c(OCCOc3ccccc3)cccn2c1N(C=O)Cc1ccc(OC)cc1` yielded an inhibition of 3.19%.
`COc1cccc(CNc2nc(NCc3cccs3)nc3ccsc23)c1` gave an inhibition of -1.8%.
For `O=C(CCc1ccc(O)cc1)NN=Cc1cc(Br)ccc1O`, the inhibition was 44.5% (active).
Work on `COc1cc(NC(=O)c2cc(-c3ccc(F)cc3OC(C)C)n[nH]2)cc(OC)c1OC` yielded an inhibition of -4.94%.
`OC(c1ccccc1)c1nc(/C=C/c2ccc(C(F)(F)F)cc2)cs1` (stereo not drawn) gave an inhibition of -51.4%.
`O=C(NCc1ccco1)c1cccc(-c2ccc3nncn3c2)c1` was tested, and the inhibition was 3.75%.
With `CCCNC(=O)C1(C)CCN(Cc2ccc(Cl)c(Cl)c2)C1` (stereo not drawn) the inhibition was -7.24%.
Work on `CCOc1cc(N2CCOCC2)c(OCC)cc1NC(=O)c1ccc(C)s1` yielded an inhibition of -4.12%.
In the case of `CC(=O)OC1CCC2C3CCC4=C(CC(F)C(=O)C4)C3CCC12C` (stereo not drawn), the inhibition is reported as 70.6% (active).
`CC(C)(C)c1ccc(/C=C2\SC(=O)N=C2N)cc1` showed an inhibition of 7.63%.
For `CC1(C(=O)NCc2ccc(F)c(F)c2)Cc2c(-c3ccc4c(c3)OCO4)ccnc2O1` (stereo not drawn), the inhibition was 5.69%.
For `COc1ccc(C(NC(=O)C2CCN(CCCc3ccccc3)CC2)c2cccs2)cc1` (stereo not drawn), the inhibition was -3.76%.
`CCOC(=O)c1ccc(-c2ccc3ncnc(N(C)Cc4sccc4C)c3c2)o1` was tested, and the inhibition was -3.79%.
`CCc1nc2ccc(C(=O)Nc3ccc(OC)c(OC)c3)cn2c1N(C)C(=O)c1cccc(OC)c1` showed an inhibition of 10.6%.
With `CC1(C(=O)NS(=O)(=O)c2ccc3ccccc3c2)CCN1C(=O)C1(c2ccc(Cl)cc2)CCC1` (stereo not drawn) the inhibition was 8.48%.
`CN(C)c1ccc(/C=C/C(=O)c2ccc(O)cc2)cc1[N+](=O)[O-]` was tested, and the inhibition was 62.9% (active).
Compound `O=C(Nc1ccc(N2CCOCC2)cc1)c1cccc2c(-c3ccc(F)c(F)c3)coc12` has an inhibition of 6.12%.
Work on `COc1ccccc1CNC(=O)c1cc(-c2cc(F)ccc2OC)n[nH]1` yielded an inhibition of -13.3%.
`Cc1cccc(C)c1Cn1c(C)c(C(=O)NCc2cccc(Cl)c2)sc1=O` gave an inhibition of 12.4%.
`CCOC(=O)c1c(-c2ccccc2)oc2ccc(OCC(=O)NN)cc12` was tested, and the inhibition was -2.38%.
Work on `CCc1ccc2c(c1)NC(=O)C2(C)Cc1ccc(OC(F)(F)F)cc1` (stereo not drawn) yielded an inhibition of 8.05%.
`CC1(Cc2cccc(C#N)c2)C(=O)Nc2ccc(-c3cccc(C(F)(F)F)c3)cc21` (stereo not drawn) was tested, and the inhibition was 10.6%.

Reference: PubChem BioAssay AID588391 (Broad Institute, 2011)
